Shown are actives, neighbours in structure and some others; about 1.8% of the full set was active somewhere.
EWS-Fli block: EWS/Fli-driven NR0B1 reporter inhibitors, primary screen, A673 cells, NR0B1 luciferase, luminescence, MLPCN library. viability-normalised. inhibition, % at 12.6 µM. actives 0.67% (n = 350,000). AID 651661, 2012;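 active = mean inhibition of at least 50% after viability correction, with every replicate also passing that limit; inconclusive = mean reaches 50% but only one of two replicates passes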;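 note: firefly luciferase signal divided by Alamar Blue viability fluorescence both relative to DMSO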
LGR2 inh: inhibitors of bursicon-induced LGR2 CRE-luciferase signal, primary screen, cell-based, HEK293, CRE-luciferase reporter, bursicon stimulation | AID 720647, 2013 | bursicon-stimulated, 4 h | inhibition, % at 9.99 µM | actives 0.35% (n = 380,000);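 active = drop in luminescence signal, shown as inhibition above about 50% in the replicate tests, limit read from the data, passing the limit was not always enough; inconclusive = probably only some replicates passing the limit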;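 note: agonist challenge used bursicon conditioned medium at about half maximal strength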
F508del corr: F508del CFTR correction, initial screen, CFBE line, single point; CFBE cells, YFP halide quenching; stimulated with forskolin plus potentiator P3; % fluorescence drop versus neutral controls; activity (quench increase), % at 7.58 µM; actives 0.36% (n = 350,000); AID 720511, 2013;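 active = mean added fluorescence quench of at least 8% versus neutral control, with both replicates also reaching 8%; inconclusive = only one of the mean or replicate conditions met; inactive = mean below 8% and not both replicates reaching 8%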;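 note: cells transiently co-express mutant CFTR-F508del with the halide-sensitive YFP; corrector assay measuring rescue of mutant channel to the surface after 24 h compound exposure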
PAX8 inh HTS: inhibitors of PAX8-driven TPO luciferase reporter, primary screen, RMG-I cells, single concentration; SteadyGlo, 24 h; inhibition, % at 12.6 µM; actives 1.2% (n = 360,000); AID 652154, 2013;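 active = mean replicate inhibition at least 60% with every replicate also reaching 60%; inconclusive = only one of the two criteria is met; inactive = mean below 60% and not all replicates reaching 60%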;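 note: luciferase light reporting Pax8 driven TPO promoter activity; plate controls were median of neutral control wells for no effect and mitoxantrone controls for full effect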
* hit, by the source's call.

`Cc1occc1-c1n[nH]c(=S)n1-c1ccccc1` gave EWS-Fli block 14, LGR2 inh -3 and PAX8 inh HTS 16.
For O=C(O)/C=C/c1cnn(-c2ccccc2)c1 the results were EWS-Fli block 31, LGR2 inh 59*, F508del corr -1 and PAX8 inh HTS 12.
`O=C(Nc1ccccc1)c1nc[nH]c1C(=O)Nc1ccccc1F` gave EWS-Fli block 17, LGR2 inh -2, F508del corr 9.5* and PAX8 inh HTS 1.
Screening COC(=O)N1C(=O)[C@](Cc2ccccc2)(c2ccccc2)N1C(=O)OC returned EWS-Fli block inconclusive, LGR2 inh 0, F508del corr -3 and PAX8 inh HTS 22.
For CCC(=O)N1CC2(CCN(Cc3ccc(Cl)cc3)CC2)c2c([nH]c3cc(OC)ccc23)[C@H]1CO the results were EWS-Fli block -7, LGR2 inh 4 and F508del corr 9.8*.
Screening C[C@@H]1CCCCO[C@H](CN(C)CC2CCCCC2)[C@H](C)CN([C@H](C)CO)C(=O)c2cc(NC(=O)Nc3ccc(C(F)(F)F)cc3)ccc2O1 returned EWS-Fli block 75*, F508del corr 0 and PAX8 inh HTS 9.
For O=C(C[C@H]1C[C@H]2c3cc(NC(=O)CC4CC4)ccc3O[C@H]2[C@@H](CO)O1)NCc1ccccc1F the results were EWS-Fli block -12, LGR2 inh -8 and F508del corr 2.
`COc1ccc(C(=O)N/C(=C\c2cn(C)c3ccccc23)C(=O)OCC(C)C)cc1` gave EWS-Fli block 12, LGR2 inh -15, F508del corr 0 and PAX8 inh HTS 70*.
For COc1cc(OC)c(-c2c3cc(O)c(=O)cc-3oc3cc(O)c(O)cc23)cc1OC the results were EWS-Fli block -8, LGR2 inh 25, F508del corr 21* and PAX8 inh HTS 4.
For Cc1cccc(NC(=O)c2nc[nH]c2C(=O)N2CCc3ccccc3C2)c1 the results were EWS-Fli block -1, LGR2 inh 6, F508del corr -3 and PAX8 inh HTS -6.
`O=C(N/N=C\C=C\c1ccc([N+](=O)[O-])o1)c1cccs1` gave EWS-Fli block 10, LGR2 inh -6, F508del corr 1 and PAX8 inh HTS 16.
Screening O=C(O)c1ccccc1NS(=O)(=O)c1cccc(NS(=O)(=O)c2cc(Br)ccc2Br)c1 returned EWS-Fli block 6, LGR2 inh 4 and PAX8 inh HTS 2.
`CCC(=O)Nc1ccc2c(c1)OC[C@@H](C)N(CC1CC1)C[C@@H](C)[C@H](OC)CN(C)C2=O` gave EWS-Fli block -4, LGR2 inh -15, F508del corr 0 and PAX8 inh HTS 12.
COc1ccc(Cl)cc1C(=O)O/N=C(\N)c1ccccn1 was read as EWS-Fli block -57, LGR2 inh -58, F508del corr 1 and PAX8 inh HTS -33.
For COc1cccc(-c2ccc3c(c2)[C@H]2[C@H](CCN2C(=O)c2ccccc2F)[C@H](CO)N3C)c1 the results were EWS-Fli block 0, LGR2 inh inconclusive, F508del corr 0 and PAX8 inh HTS 85*.
Screening COc1ccc(NC(=O)N2CC(=O)N3[C@H](C2)[C@H](c2ccc(/C=C/c4ccccc4)cc2)[C@@H]3CO)cc1 returned EWS-Fli block -3, LGR2 inh 1, F508del corr 4 and PAX8 inh HTS 105*.
Screening COc1ccc(Cl)cc1Nc1ncnc2sc(C)c(S(=O)(=O)N3CCC(C)CC3)c12 returned LGR2 inh -5 and PAX8 inh HTS 9.
Screening COc1ccc(CN(C)C[C@H]2OCCCC[C@H](C)Oc3ccc(NC(=O)Nc4cccc5ccccc45)cc3C(=O)N([C@@H](C)CO)C[C@H]2C)cc1 returned EWS-Fli block 45, LGR2 inh 1, F508del corr 3 and PAX8 inh HTS 19.
Screening CCS(=O)(=O)N1CC2(CN(Cc3ccc(OC)cc3)[C@H](CO)c3c2c2ccc(OC)cc2n3C)C1 returned EWS-Fli block -3, LGR2 inh 6 and F508del corr -2.
`Cc1ccc(CNC(=O)C2CC(c3cc(C(F)(F)F)cc(C(F)(F)F)c3)=NO2)o1` (configuration not stated) gave EWS-Fli block 54*, LGR2 inh 2, F508del corr 3 and PAX8 inh HTS 1.
Screening CC(=O)NC(c1ccc2ccccc2c1)c1ccc2cccnc2c1O (configuration not stated) returned EWS-Fli block 40, LGR2 inh 20, F508del corr 13* and PAX8 inh HTS 93*.
`CCOC(=O)COc1ccc2ccccc2c1/C=C/[N+](=O)[O-]` gave EWS-Fli block 22, LGR2 inh 105* and PAX8 inh HTS 15.
Screening O=C(/C=C/c1ccccc1)NCCc1ccccc1 returned EWS-Fli block -63, LGR2 inh -78 and F508del corr 1.
Screening CCOC(=O)c1cnc(Nc2nc3ccccc3o2)nc1C returned LGR2 inh 82*.
`C/C(=N\NC(=O)c1ccccc1O)c1cccs1` gave EWS-Fli block 28, LGR2 inh 52*, F508del corr -9 and PAX8 inh HTS 33.
Screening COc1ccc(-c2nnc(SCC(=O)N(C)C3CCS(=O)(=O)C3)n2CC(C)C)cc1 (configuration not stated) returned EWS-Fli block -10, LGR2 inh 12, F508del corr 4 and PAX8 inh HTS 13.
Screening Cc1cc(N2CCN(S(C)(=O)=O)C[C@@H]2C)ccc1N1CCN(Cc2ccccc2)[C@@H](C)C1 returned EWS-Fli block 14, LGR2 inh -3, F508del corr -8 and PAX8 inh HTS 6.
`CC(=O)Nc1ccc(NC2=C/C(=N/S(=O)(=O)c3cccs3)c3ccccc3C2=O)cc1` gave EWS-Fli block 18, LGR2 inh 98* and PAX8 inh HTS 83*.
`Cc1cc(Sc2nnc(/N=C/N(C)C)s2)c2ccccc2n1` gave EWS-Fli block 5, LGR2 inh 55*, F508del corr 0 and PAX8 inh HTS 85*.
COc1ccccc1-c1nnc2sc(-c3ccc(N(C)C)cc3)nn12 was read as EWS-Fli block 60*, LGR2 inh -6 and PAX8 inh HTS 29.
Screening CCCS(=O)(=O)NC(=O)C1(C)CCN(C(=O)c2ccc(C#N)cc2)C1 (configuration not stated) returned EWS-Fli block -3, LGR2 inh 4, F508del corr 1 and PAX8 inh HTS 8.
`CN(C)c1ccc2c(c1)[C@H]1C[C@H](CC(=O)NC3CCCC3)O[C@@H](CO)[C@H]1O2` gave EWS-Fli block -9, LGR2 inh -11, F508del corr -1 and PAX8 inh HTS 13.
CCOC(=O)c1ccc[n+]([O-])c1 was read as EWS-Fli block -7, LGR2 inh 7 and F508del corr 0.
`C[C@@H]1CCCCO[C@H](CN(C)Cc2ccc3c(c2)OCO3)[C@H](C)CN([C@H](C)CO)C(=O)c2cc(NC(=O)Nc3ccc4c(c3)OCO4)ccc2O1` gave EWS-Fli block -1, LGR2 inh 8, F508del corr -1 and PAX8 inh HTS 10.
For CCCC#Cc1ccc([C@@H]2[C@@H](CO)N(S(C)(=O)=O)[C@H]2C#N)cc1 the results were EWS-Fli block -2, LGR2 inh -2, F508del corr -1 and PAX8 inh HTS -7.
Screening Fc1cccc(F)c1/C=C/c1ccc2ccccc2n1 returned LGR2 inh 67* and PAX8 inh HTS -44.
